The values below come from publication PMC11062922 (Nature Chemical Biology, 2023).

Common to all, as to parameters: species or system human, MV4-11 + K-562 + COLO205 + SK-N-BE2 + OVCAR-8
The test system of one test is PIK3CB. The following applies: read-out: apparent Kd, n = 1.
The next test has as its system PIK3C3. The conditions noted are these: read-out: apparent Kd, n = 1.
The test system of a further test is ROCK2. The following applies: read-out: apparent Kd, n = 1.
For the next test, the system named is ROCK1. The conditions noted are these: read-out: apparent Kd, n = 1.
A further test has as its system PLK1. The following applies: read-out: apparent Kd, compound concentrations: 100 nM and 1000 nM (sheet 'Samples'), n = 1.
In the next test the test system is TESK1. The conditions noted are these: read-out: apparent Kd, n = 1.
Where [1] appears, read: compound concentrations: 100 nM and 1000 nM (sheet 'Samples'), CATDS: 1.
The mark [2] stands for this setting: compound concentrations:100 nM and 1000 nM (sheet 'Samples').

Each structure is given as a SMILES string. Like-named read-outs stand apart in the source and are kept apart here.

As for `CN(C)S(=O)(=O)c1cc(-c2ccc3nccc(-c4cccc(S(N)(=O)=O)c4)c3c2)cnc1N` [GSK1669921A], the potency estimated from few doses in the test on PIK3CB (compound concentrations: 100 nM and 1000 nM (sheet 'Samples'), CATDS: 0.12770502550951299) is 777 nM. Turning to `Cc1c(Cn2c(C)c(C)n3c(=O)cc(N4CCOCC4)nc23)cccc1C(F)(F)F` [GSK2328680_KCGS], in the test on PIK3CB (setting [1]), the potency estimated from few doses was 45.8 nM. With `O=C(O)C(F)(F)F.[2H]C([2H])(c1cccc(C(F)(F)F)c1C)n1c(SC)nn2c(=O)cc(N3CCOCC3)nc12` [GSK2363608B], the potency estimated from few doses in the test with PIK3CB (setting [2]) was 8.69 nM. As to `CSc1nn2c(=O)cc(N3CCOCC3)nc2n1Cc1cccc(Cl)c1Cl` [GSK2347225A], the potency estimated from few doses in the test on PIK3C3 (compound concentrations: 100 nM and 1000 nM (sheet 'Samples'), CATDS: 0.39036921617708198) is 41 nM; in the test on PIK3CB (compound concentrations: 100 nM and 1000 nM (sheet 'Samples'), CATDS: 0.69525432072765503), 11.5 nM. As to `CCn1c(-c2nonc2N)nc2ccccc21` [SB-693162], the potency estimated from few doses in the test with ROCK2 (setting [2]) is 1820 nM. As for `Nc1ncc(-c2ccc3nccc(-c4ccncc4)c3c2)cc1S(=O)(=O)N1CCCCC1` [GSK1693850A], the potency estimated from few doses in the test with PIK3C3 (compound concentrations: 100 nM and 1000 nM (sheet 'Samples'), CATDS: 6.5868178094699706E-2) was 1120 nM; with PIK3CB (compound concentrations: 100 nM and 1000 nM (sheet 'Samples'), CATDS: 8.8291431205062498E-2) it was 406 nM. In the case of `Cc1c(Cn2c(C)nn3c(=O)cc(N4CCO[C@H](C)C4)nc23)cccc1C(F)(F)F` [GSK2373690A], the potency estimated from few doses in the test on PIK3CB (setting [2]) is 6.1 nM. With `COc1ncc(-c2cc(-c3ncc(CN4C[C@@H](C)O[C@@H](C)C4)o3)c3cn[nH]c3c2)cc1NS(C)(=O)=O` [GSK2292767], the potency estimated from few doses was 70.7 nM with PIK3C3 (compound concentrations: 100 nM and 1000 nM (sheet 'Samples'), CATDS: 0.16198268418526299); 335 nM with PIK3CB (compound concentrations: 100 nM and 1000 nM (sheet 'Samples'), CATDS: 0.10653178363766699).

For `Cc1nn2c(=O)cc(N3CCOCC3)nc2n1Cc1cccc(Cl)c1Cl` [GSK2342769A], the potency estimated from few doses was 8.1 nM in the test with PIK3C3 (setting [2]); 14.2 nM in the test on PIK3CB (compound concentrations: 100 nM and 1000 nM (sheet 'Samples'), CATDS: 0.39167168284884402). `O=c1cc(N2CCOCC2)nc2n(Cc3ccc(F)c(Cl)c3)ccn12` [GSK2297099A]: the potency estimated from few doses in the test on PIK3C3 (setting [2]) is 912 nM; in the test with PIK3CB (compound concentrations: 100 nM and 1000 nM (sheet 'Samples'), CATDS: 0.58054918147360901), 32.5 nM. Consider `CC1=C(C(=O)Nc2ccc3[nH]ncc3c2)C(c2ccc(F)cc2)N=C(c2ccc(C(F)(F)F)nc2)N1` (centres unmarked) [GSK317354A], for which the potency estimated from few doses with ROCK1 (compound concentrations: 100 nM and 1000 nM (sheet 'Samples'), CATDS: 0.52745543701192599) was 630 nM; in the test on ROCK2 (compound concentrations: 100 nM and 1000 nM (sheet 'Samples'), CATDS: 0.475261399355146), 777 nM. In the case of `COc1cc2ncn(-c3cc(OCC4CCCO4)c(C(N)=O)s3)c2cc1OC` (centres unmarked) [GSK204607A], in the test on PLK1 (CATDS: 0.33403432138317102), the potency estimated from few doses was 838 nM. On to `Cc1ccccc1COc1cc(-n2cnc3cc(Cl)ccc32)sc1C(N)=O` [GW813349X], for which the potency estimated from few doses in the test with PLK1 (CATDS: 1) was 1570 nM.

On to `Cc1nnc(-c2ccc(C)c(-c3ccc(C(=O)O)cc3)c2)o1` [GW608005X], for which the potency estimated from few doses in the test on TESK1 (setting [2]) is 900 nM. As to `COc1cccc(C2=C(N(C)c3ccccc3)C(=O)NC2=O)c1` [SB-334865], the potency estimated from few doses in the test on PLK1 (CATDS: 1) is 1420 nM. Consider `Nc1nonc1-c1nc2cnccc2n1C1CC1` [SB-736302], for which the potency estimated from few doses was 1820 nM in the test with ROCK1 (compound concentrations: 100 nM and 1000 nM (sheet 'Samples'), CATDS: 0.19196895649818499); 1380 nM with ROCK2 (compound concentrations: 100 nM and 1000 nM (sheet 'Samples'), CATDS: 0.21159695131376299). `COC(=O)c1cccc(NC(=O)NC2CCN(c3ccnc(Nc4ccc(F)cc4)n3)C2)c1` (centres unmarked) [GSK1379725A]: the potency estimated from few doses with TESK1 (setting [1]) is 1320 nM. Take `CCCNC(=O)Nc1ccc(N(C)c2ccnc(NC3CC3)n2)cc1` [GW818933X]: the potency estimated from few doses in the test on TESK1 (compound concentrations: 100 nM and 1000 nM (sheet 'Samples'), CATDS: 0.44455887865749399) was 1860 nM. `N#Cc1ccc(C(=O)c2cnn(-c3ccc(F)cc3)c2N)cc1` [RO1153198-000]: the potency estimated from few doses in the test on TESK1 (compound concentrations: 100 nM and 1000 nM (sheet 'Samples'), CATDS: 0.53853377364092803) is 1530 nM. Consider `CCn1c(-c2nonc2N)nc2cnc(Oc3cccc(NC(=O)c4ccc(N(C)C)cc4)c3)cc21` [GSK248233A], for which the potency estimated from few doses with ROCK1 (setting [2]) was 230 nM; with ROCK2 (setting [2]), 181 nM. With `COc1ccc2ncn(-c3cc(O[C@H](C)c4ccccc4C(F)(F)F)c(C(N)=O)s3)c2c1` [GSK317315A], the potency estimated from few doses with PLK1 (CATDS: 0.88975940081611404) was 128 nM. Take `CC1=C(C(=O)Nc2ccc3[nH]ncc3c2)C(c2ccc(Cl)c(Cl)c2)CC(=O)N1` (centres unmarked) [GSK299115A]: the potency estimated from few doses in the test on ROCK1 (setting [2]) was 112 nM; with ROCK2 (setting [2]), 140 nM.

In the case of `Cl.NC(=O)c1cccc(Nc2nccc(Nc3ccc(Oc4cccc(Cl)c4)c(Cl)c3)n2)c1` [GW659008A], the potency estimated from few doses in the test with TESK1 (setting [1]) was 1780 nM. Turning to `C[C@@H]1CC[C@H](C(=O)NC2CCCCC2)CN1c1cc(-c2ccc3c(N)n[nH]c3c2)nc(N)n1` [GSK2291363A], the potency estimated from few doses in the test on ROCK1 (setting [2]) was 2010 nM; with ROCK2 (setting [2]) it was 1450 nM.

Consider `CC1=C(C(=O)Nc2cc3cn[nH]c3cc2F)C(c2ccc(C(F)(F)F)cc2)CC(=O)N1` (centres unmarked) [GSK429286A], for which the potency estimated from few doses in the test with ROCK1 (compound concentrations: 100 nM and 1000 nM (sheet 'Samples'), CATDS: 0.46177660943925602) was 57.8 nM; in the test with ROCK2 (compound concentrations: 100 nM and 1000 nM (sheet 'Samples'), CATDS: 0.48334108773041601), 53 nM. As to `CC1=C(C(=O)Nc2ccc3[nH]nc(C)c3c2)C(c2ccc(C(F)(F)F)cc2)CC(=O)N1` (centres unmarked) [GSK466314A], the potency estimated from few doses in the test with ROCK1 (compound concentrations: 100 nM and 1000 nM (sheet 'Samples'), CATDS: 0.49623940575875802) was 94.4 nM; with ROCK2 (compound concentrations: 100 nM and 1000 nM (sheet 'Samples'), CATDS: 0.50381802643412599), 91.6 nM.
